Records with an inconclusive call do not appear. Calls of active or inactive are those of the source. Calls come from the whole dose curve.
Biological target: Thyrotropin receptor (Homo sapiens) (UniProt P16473)
Test: qHTS assay to identify small molecule antagonists of the thyroid stimulating hormone receptor (TSHR) signaling pathway (AID 1259385); note: nearly all actives have a fitted effect of over 20% in size
Conditions: TSHR-HEK293 cAMP HTRF, TSH-stimulated antagonist mode; series mostly up to 92.4 µM; activity change, negative = inhibition: at the top concentration
Excerpt: U.S. Tox21 Program National Center for Advancing Translational Sciences [NCATS] NIH Chemical Genomics Center [NCGC] U.S. Environmental Protection Agency [EPA] National Institutes of Environmental Health Sciences [NIEHS] National Toxicology Program [NTP] U.S. Food and Drug Administration [FDA] Tox21 Assay Overview: TSHR is the receptor for thyrotropin (thyroid stimulating hormone or TSH), a member of the glycoprotein hormone family. TSH is released by the anterior pituitary gland and is the main regulator of thyroid gland growth and development. Upon binding circulating thyrotropin, a G-protein signal cascade activates adenylyl cyclase and […] cAMP concentration is increased. cAMP is a key second messenger involved extensively in cellular signal transduction pathways associated with the majority of G-protein coupled receptors (GPCRs). The activation of these GPCRs by neurotransmitters, lipids, nucleotides, peptides and hormones results in the activation or the inhibition of plasma membrane-bound adenylate cyclase through heterotrimeric G-proteins. A cell-based TSHR assay can be used to screen chemical compounds that modulate TSHR either in agonist or antagonist mode.
Tox21 Assay Protocol Summary: TSHR-Hek293 cells were dispensed at 800 cells/4uL/well in 1536-well white plates using a Multidrop dispenser. After the assay plates were incubated at a 37C/5% CO2 incubator for 18 hrs, 23 nL of compounds dissolved in DMSO, positive controls or DMSO only was transferred to the assay plate by a pin tool, followed by 1 ul medium containing Ro20-1724. For the antagonist mode screening, 1 uL of TSH was added on the top of the cell/compound mixtures to achieve a final agonist concentration of 1.5 ng/mL. After 30 min of incubation at room temperature, 2.5 ul/well of cAMP-d2 and 2.5 ul/well of anti-cAMP-cryptate were added respectively into the assay plates using a Flying Reagent Dispenser. The plates were incubated at room temperature for 1 hr. The fluorescence intensity in the plates was measured using an Envision plate reader. Each test compound was measured at 15 concentrations and in triplicates.
% is set by controls: 0 for no effect and ±100 for the full control effect; potency is the fitted concentration of half-maximal effect.

Chain of Thyrotropin receptor (Homo sapiens) (P16473 whole entry, looked up): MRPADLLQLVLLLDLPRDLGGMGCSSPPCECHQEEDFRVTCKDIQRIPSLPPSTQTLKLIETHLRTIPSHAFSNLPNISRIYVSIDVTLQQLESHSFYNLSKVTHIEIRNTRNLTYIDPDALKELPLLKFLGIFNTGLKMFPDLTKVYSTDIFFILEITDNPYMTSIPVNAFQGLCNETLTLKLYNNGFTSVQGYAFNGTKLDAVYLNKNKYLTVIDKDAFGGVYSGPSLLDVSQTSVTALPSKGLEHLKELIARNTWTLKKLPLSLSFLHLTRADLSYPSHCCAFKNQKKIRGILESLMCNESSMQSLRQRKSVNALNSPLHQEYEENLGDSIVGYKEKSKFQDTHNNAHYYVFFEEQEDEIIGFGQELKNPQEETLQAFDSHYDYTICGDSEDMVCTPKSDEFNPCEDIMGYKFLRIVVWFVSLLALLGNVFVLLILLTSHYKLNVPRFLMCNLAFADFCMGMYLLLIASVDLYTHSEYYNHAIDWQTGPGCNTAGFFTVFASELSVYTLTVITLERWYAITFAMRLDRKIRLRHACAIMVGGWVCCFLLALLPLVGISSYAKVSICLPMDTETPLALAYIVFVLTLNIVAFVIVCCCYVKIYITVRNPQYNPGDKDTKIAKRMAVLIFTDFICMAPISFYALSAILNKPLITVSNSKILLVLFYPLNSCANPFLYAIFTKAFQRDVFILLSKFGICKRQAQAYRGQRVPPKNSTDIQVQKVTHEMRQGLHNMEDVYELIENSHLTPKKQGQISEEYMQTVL

| SMILES | activity change, negative = inhibition | Potency |
| --- | --- | --- |
| [Cl][Dy]([Cl])[Cl] | -1.38% (inactive) | – |
| Nc1ccc(Oc2cccc(Oc3ccc(N)cc3)c2)cc1 | 1.17% (inactive) | – |
| COc1cc([C@@H]2c3cc4c(cc3[C@@H](O[C@@H]3O[C@@H]5CO[C@@H](C)O[C@H]5[C@H](O)[C@H]3O)[C@H]3COC(=O)[C@H]23)OCO4)cc(OC)c1O | -0.281% (inactive) | – |
| SC1CCCCC1 | 2.34% (inactive) | – |
| C=Cc1ccncc1 | -0.25% (inactive) | – |
| O=[N+]([O-])c1ccc(O)c2ncccc12 | 8.22% [at 42.5 µM] (inactive) | – |
| Nc1ccc(F)c([N+](=O)[O-])c1 | 0.0021% (inactive) | – |
| CN1CCN(CCCN2c3ccccc3Sc3ccc(C(F)(F)F)cc32)CC1 | – | 26.6 µM (active) |
| Cc1c(Cl)c(=O)oc2cc(O)ccc12 | -4.25% (inactive) | – |
| CC(Cc1ccc(O)c(O)c1)C(C)Cc1ccc(O)c(O)c1 (stereo not given) | 0.387% (inactive) | – |
| CC(c1cc(C(C)(C)C)cc(C(C)(C)C)c1O)c1cc(C(C)(C)C)cc(C(C)(C)C)c1O | 5.17% (inactive) | – |
| CCCCCCCCCCCCS(=O)(=O)Cl | -1.01% [at 19 µM] (inactive) | – |
| Brc1cc(Br)cc(Br)c1 | 3.08% (inactive) | – |
| C=CCc1cc(S(=O)(=O)c2ccc(O)c(CC=C)c2)ccc1O | -3.52% (inactive) | – |
| CCc1cccc(C)c1N(C(=O)CS(=O)(=O)O)C(C)COC (stereo not given) | 4.1% (inactive) | – |
| C1=CCCC1 | -4.04% (inactive) | – |
| c1ccc2occc2c1 | -0.149% (inactive) | – |
| Cn1c(=O)[nH]c2ncn(C)c2c1=O | -0.402% (inactive) | – |
| O=C1C=CC(=O)N1c1cccc(N2C(=O)C=CC2=O)c1 | – | 21.7 µM (active) |
| Cc1ccc2n[nH]nc2c1 | 0.164% (inactive) | – |

| SMILES | activity change, negative = inhibition | Potency |
| --- | --- | --- |
| COC(=O)c1ccc([N+](=O)[O-])cc1 | 1.61% (inactive) | – |
| COc1cc(C(C)C)ccc1C | -0.443% [at 19 µM] (inactive) | – |
| Cc1cc(Br)ccc1NC(=O)CCl | 2.89% (inactive) | – |
| NC(=O)C1CO1 (stereo not given) | 1.64% (inactive) | – |
| CC/C=C(\C)C=O | 8.19% (inactive) | – |
| COc1ccc(OC)c(N=Nc2c(O)ccc3ccccc23)c1 | – | 61.1 µM (active) |
| COCCC(=O)OC | -1.07% (inactive) | – |
| [Cl][Sc]([Cl])[Cl] | 5.39% (inactive) | – |
| CCn1c2ccccc2c2ccccc21 | -0.257% (inactive) | – |
| O=C(CCN1CCC(c2ccccc2)C1)c1ccc2c(c1)OCCO2 (stereo not given) | 4.12% [at 42.5 µM] (inactive) | – |
| CCN(CC)c1ccc(N=Nc2ccccc2)cc1 | – | 68.6 µM (active) |
| Nc1cc([N+](=O)[O-])ccc1Cl | 3.54% (inactive) | – |
| CCOc1nc(F)cc2nc(S(=O)(=O)Nc3c(Cl)cccc3C(=O)OC)nn12 | 1.04% (inactive) | – |
| CCCCCCCCCCCC(=O)Cl | -0.32% (inactive) | – |
| CCCCCCCCc1ccc(Nc2ccc(CCCCCCCC)cc2)cc1 | -2.29% [at 42.5 µM] (inactive) | – |
| CCCCCN=C(N)N/N=C/c1c[nH]c2ccc(OC)cc12 | – | 29.8 µM (active) |
| O=C(Nc1ccc([N+](=O)[O-])cc1)Nc1ccc([N+](=O)[O-])cc1 (tested in a mixture with another compound) | -11% [at 42.5 µM] (inactive) | – |
| CC(C)=CCC[C@H](C)CC=O | 3.17% (inactive) | – |
| O=C(O)C[C@H](O)C[C@H](O)/C=C/c1c(C2CC2)nc2ccccc2c1-c1ccc(F)cc1 | 1.31% [at 19 µM] (inactive) | – |
| C/C=C/C(=O)OCC(C)C | -0.497% (inactive) | – |
